In PubChem BioAssay (NCI):
Compounds without any hit were thinned out: in the full panel of roughly 79,000, 15% have a hit. Calls of active or inactive are those of the source. Cut-off read from the data, not from the text of the source: active = growth inhibition above about 70%; inactive = the rest.

Legend:
[1] = NCI Yeast Anticancer Drug Screen. Data for the mec2-1 strain (AID 157); conditions: S. cerevisiae mec2-1 strain, stronger effect = higher value
How it was run: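 Using mec2-1 yeast: add compound, measure growth, express inhibition versus vehicle-treated cultures.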

[2] = NCI Yeast Anticancer Drug Screen. Data for the rad14 strain (AID 159);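 note: 0% = growth of vehicle-treated control cultures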; conditions: S. cerevisiae rad14 strain growth inhibition, stronger effect = higher value
How it was run: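 Vehicle-treated cultures served as the baseline for growth inhibition of a DNA repair-mutant yeast strain exposed to each compound.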

[3] = NCI Yeast Anticancer Drug Screen. Data for the sgs1 mgt1 strain (AID 161);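 note: 0% = growth of cultures given vehicle only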; conditions: S. cerevisiae sgs1 mgt1 strain, stronger effect = higher value
How it was run: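 Percent growth inhibition was derived by comparing compound-exposed mutant yeast with vehicle-exposed cultures. The strain carries alterations in DNA damage repair.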

[4] = NCI Yeast Anticancer Drug Screen. Data for the CLN2oe strain (AID 163);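 note: 0% = growth of vehicle-only control cultures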; conditions: S. cerevisiae CLN2oe strain, stronger effect = higher value
How it was run: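 Whole-cell yeast growth assay. A strain engineered for altered cell-cycle control received compound, and inhibition relative to vehicle-treated cultures was recorded.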

[5] = NCI Yeast Anticancer Drug Screen. Data for the cln2 rad14 strain (AID 165);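 note: 0% = growth equal to vehicle treated cultures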; conditions: S. cerevisiae cln2 rad14 strain, stronger effect = higher value
How it was run: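 Yeast strain cln2 rad14, bearing defects in cell cycle control and DNA repair, serves as the test system; values reflect growth inhibition compared with vehicle.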

[6] = NCI Yeast Anticancer Drug Screen. Data for the bub3 strain (AID 167); conditions: S. cerevisiae bub3 mutant strain, stronger effect = higher value
How it was run: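 Inhibition values come from growth of compound-treated mutant yeast normalised to vehicle-treated controls.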

[7] = NCI Yeast Anticancer Drug Screen. Data for the wt2 strain (AID 169);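 note: 0% = growth of vehicle-treated yeast cultures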; conditions: S. cerevisiae wt2 strain growth inhibition, stronger effect = higher value
How it was run: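 Treated yeast vs. vehicle-treated yeast: growth inhibition determined.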

[8] = NCI Yeast Anticancer Drug Screen. Data for the mlh1 strain (AID 171);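 note: 0% = growth of vehicle-treated control cultures of the same strain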; conditions: S. cerevisiae mlh1 strain growth inhibition, stronger effect = higher value
How it was run: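 A yeast strain with a defined genetic lesion serves as the test organism. Cultures receive compound or vehicle, and growth is measured.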

[9] = NCI Yeast Anticancer Drug Screen. Data for the sgs1 strain (AID 173);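 note: 0% = growth of vehicle-only control cultures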; conditions: S. cerevisiae sgs1 mutant, stronger effect = higher value
How it was run: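 A genetically defined yeast mutant is incubated with the test compound, and its growth is compared to that of the same strain given vehicle.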

[10] = NCI Yeast Anticancer Drug Screen. Data for the mlh1 rad18 strain (AID 175); conditions: S. cerevisiae mlh1 rad18 strain growth inhibition, stronger effect = higher value
How it was run: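 Steps: expose repair-defective yeast to compound; measure growth; express inhibition against vehicle-treated controls.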

[11] = NCI Yeast Anticancer Drug Screen. Data for the rad18 strain (AID 177); conditions: S. cerevisiae rad18 mutant growth inhibition, stronger effect = higher value
How it was run: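 Measured value is growth inhibition of a yeast strain bearing a DNA repair alteration, referenced to vehicle-treated cells.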

[12] = NCI Yeast Anticancer Drug Screen. Data for the wt1 strain (AID 149);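 note: 0% = growth of vehicle-treated wt1 cultures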; conditions: S. cerevisiae wt1 strain (SPY 50644) growth inhibition, stronger effect = higher value
How it was run: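 Vehicle-normalised growth inhibition; strain wt1; compound exposure.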

[13] = NCI Yeast Anticancer Drug Screen. Data for the rad50EPP+ strain (AID 151);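 note: 0% = growth of vehicle-treated control cultures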; conditions: S. cerevisiae rad50 mutant strain, stronger effect = higher value
How it was run: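 Read-out is yeast growth inhibition relative to vehicle; cells used were the rad50EPP+ strain.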

[14] = NCI Yeast Anticancer Drug Screen. Data for the mgt1 strain (AID 153); conditions: S. cerevisiae mgt1 mutant growth inhibition, stronger effect = higher value
How it was run: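 Measured: inhibition of mgt1 yeast growth by compound, normalized to vehicle-treated cultures.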

[15] = NCI Yeast Anticancer Drug Screen. Data for the rad50 strain (AID 155);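 note: 0% = growth of vehicle-only cultures of the same strain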; conditions: S. cerevisiae rad50 strain growth inhibition, stronger effect = higher value
How it was run: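 A DNA repair-deficient yeast mutant serves as the test organism; compound-induced growth inhibition is calculated against vehicle-treated cells.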

[16] = at 5.0 µM (retest, dose inferred, filed as 0.5)
[17] = at 50.0 µM (retest, dose inferred, filed as 5.0)

Measured: growth inhibition

CCOC(=O)C(NC(=O)c1ccccc1)[CH](c1ccccc1)[Sn]([c]1ccccc1)([c]1ccccc1)[c]1ccccc1 (centres undefined)
inactive: [2]; at 1.2 µM 2% | [2]; at 3.7 µM 2% | [2]; at 11.0 µM 4% | [2]; at 33.0 µM 17% | [3]; [16] -4% | [3]; [17] 36% | [4]; at 1.2 µM -5% | [4]; at 3.7 µM -11% | [4]; at 11.0 µM -15% | [4]; at 33.0 µM -6% | [5]; [16] -7% | [5]; [17] 19% | [6]; at 1.2 µM -7% | [6]; at 3.7 µM -4% | [6]; [16] -11% | [6]; at 11.0 µM -6% | [6]; at 33.0 µM 10% | [6]; [17] 59% | [7]; at 1.2 µM -3% | [7]; at 3.7 µM -2% | [7]; at 11.0 µM -1% | [7]; at 33.0 µM 35% | [8]; at 1.2 µM 0% | [8]; at 3.7 µM 0% | [8]; at 11.0 µM 0% | [8]; at 33.0 µM 17% | [9]; at 1.2 µM 1% | [9]; at 3.7 µM 4% | [9]; at 11.0 µM 4% | [9]; at 33.0 µM 34% | [10]; [16] -5% | [11]; at 1.2 µM -1% | [11]; at 3.7 µM 5% | [11]; at 11.0 µM 0% | [11]; at 33.0 µM 45%
active: [1]; at 100.0 µM 95% | [2]; at 100.0 µM 95% | [3]; at 50.0 µM 97.3% | [4]; at 100.0 µM 95% | [5]; at 50.0 µM 93.7% | [6]; at 50.0 µM 98.7% | [6]; at 100.0 µM 94% | [7]; at 100.0 µM 96% | [8]; at 100.0 µM 96% | [9]; at 100.0 µM 94% | [10]; [17] 79% | [10]; at 50.0 µM 98% | [11]; at 100.0 µM 94%

CCc1nc2ccc(N=Nc3c(O)ccc4ccccc34)cc2[nH]1
inactive: [12]; at 1.2 µM 14% | [12]; at 3.7 µM 10% | [12]; at 11.0 µM 19% | [12]; at 33.0 µM 30% | [13]; at 1.2 µM -5% | [13]; at 3.7 µM 4% | [13]; at 11.0 µM 23% | [13]; at 33.0 µM 63% | [14]; at 1.2 µM 0% | [14]; at 3.7 µM -10% | [14]; at 11.0 µM -6% | [14]; at 33.0 µM -2% | [15]; at 1.2 µM 6% | [15]; at 3.7 µM 6% | [15]; [16] -23% | [15]; at 11.0 µM 8% | [15]; at 33.0 µM 34% | [15]; [17] 25% | [1]; at 1.2 µM 0% | [1]; at 3.7 µM 7% | [1]; [16] -49% | [1]; at 11.0 µM 10% | [1]; at 33.0 µM 21% | [1]; [17] 65% | [2]; at 1.2 µM -15% | [2]; at 3.7 µM -29% | [2]; at 11.0 µM -20% | [2]; at 33.0 µM 32% | [3]; [16] -4% | [3]; [17] 21% | [4]; at 1.2 µM 2% | [4]; at 3.7 µM 1% | [4]; at 11.0 µM -5% | [4]; at 33.0 µM 9% | [5]; [16] 9% | [5]; [17] 41% | [6]; at 1.2 µM -3% | [6]; at 3.7 µM -11% | [6]; [16] -9% | [6]; at 11.0 µM -18% | [6]; at 33.0 µM 13% | [7]; at 1.2 µM -13% | [7]; at 3.7 µM 12% | [7]; at 11.0 µM -5% | [7]; at 33.0 µM 12% | [8]; at 1.2 µM -15% | [8]; at 3.7 µM -10% | [8]; at 11.0 µM -18% | [8]; at 33.0 µM 17% | [9]; at 1.2 µM 1% | [9]; at 3.7 µM 17% | [9]; at 11.0 µM 24% | [9]; at 33.0 µM 57% | [10]; [16] -22% | [10]; [17] 46% | [11]; at 1.2 µM -8% | [11]; at 3.7 µM -10% | [11]; at 11.0 µM 1% | [11]; at 33.0 µM 21%
active: [12]; at 100.0 µM 96% | [13]; at 100.0 µM 93% | [14]; at 100.0 µM 96% | [15]; at 50.0 µM 89% | [15]; at 100.0 µM 95% | [1]; at 50.0 µM 93.2% | [1]; at 100.0 µM 93% | [2]; at 100.0 µM 93% | [3]; at 50.0 µM 92.5% | [4]; at 100.0 µM 95% | [5]; at 50.0 µM 91.9% | [6]; [17] 92% | [6]; at 50.0 µM 92.2% | [6]; at 100.0 µM 95% | [7]; at 100.0 µM 96% | [8]; at 100.0 µM 95% | [9]; at 100.0 µM 95% | [10]; at 50.0 µM 90.1% | [11]; at 100.0 µM 95%

COc1ccc(C(=O)OCCc2ccccc2)cc1
active: [6]; [17] 79%
inactive: [12]; at 1.2 µM -2% | [12]; at 3.7 µM -5% | [12]; at 11.0 µM -5% | [12]; at 33.0 µM -7% | [12]; at 100.0 µM -8% | [13]; at 1.2 µM 10% | [13]; at 3.7 µM 16% | [13]; at 11.0 µM 19% | [13]; at 33.0 µM 31% | [13]; at 100.0 µM 47% | [14]; at 1.2 µM -4% | [14]; at 3.7 µM -3% | [14]; at 11.0 µM -3% | [14]; at 33.0 µM -5% | [14]; at 100.0 µM -4% | [15]; at 1.2 µM 6% | [15]; at 3.7 µM 3% | [15]; [16] -3% | [15]; at 11.0 µM 1% | [15]; at 33.0 µM 13% | [15]; [17] 23% | [15]; at 50.0 µM -7.35% | [15]; at 100.0 µM 9% | [1]; at 1.2 µM -1% | [1]; at 3.7 µM -4% | [1]; [16] -28% | [1]; at 11.0 µM -4% | [1]; at 33.0 µM -5% | [1]; [17] -14% | [1]; at 50.0 µM 1.85% | [1]; at 100.0 µM -5% | [2]; at 1.2 µM 5% | [2]; at 3.7 µM 0% | [2]; at 11.0 µM -6% | [2]; at 33.0 µM 3% | [2]; at 100.0 µM 4% | [3]; [16] 7% | [3]; [17] 32% | [3]; at 50.0 µM 6.8% | [4]; at 1.2 µM -3% | [4]; at 3.7 µM -9% | [4]; at 11.0 µM -10% | [4]; at 33.0 µM -7% | [4]; at 100.0 µM -6% | [5]; [16] -1% | [5]; [17] -2% | [5]; at 50.0 µM -10.5% | [6]; at 1.2 µM 2% | [6]; at 3.7 µM 12% | [6]; [16] 20% | [6]; at 11.0 µM 16% | [6]; at 33.0 µM 34% | [6]; at 50.0 µM 56.5% | [6]; at 100.0 µM 34% | [7]; at 1.2 µM -6% | [7]; at 3.7 µM -9% | [7]; at 11.0 µM -3% | [7]; at 33.0 µM -12% | [7]; at 100.0 µM -8% | [8]; at 1.2 µM 0% | [8]; at 3.7 µM 0% | [8]; at 11.0 µM -5% | [8]; at 33.0 µM 1% | [8]; at 100.0 µM 9% | [9]; at 1.2 µM -15% | [9]; at 3.7 µM 7% | [9]; at 11.0 µM -18% | [9]; at 33.0 µM -2% | [9]; at 100.0 µM -4% | [10]; [16] 10% | [10]; [17] 64% | [10]; at 50.0 µM -16.4% | [11]; at 1.2 µM 3% | [11]; at 3.7 µM 3% | [11]; at 11.0 µM 0% | [11]; at 33.0 µM 9% | [11]; at 100.0 µM 8%
